Peg3 imprint: genomic imprint erasure induction; mouse ES Peg3-LacZ reporter, beta-gal luminescence, 40 h; Potency, µM (titrated, usually from 60.7 µM), for the others: at the highest dose activity change, positive = activation, actives largely listed as activators; 110,000 tested, 0.02% active
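Gelatin-coated wells received 300 freshly trypsinized female ES cells with a Peg3LacZ-Neo reporter on the maternal allele, then incubated 40 hours at 37C. BetaGlo was added for 5 minutes at room temperature before a single luminescence read.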
p53ts 32C tox: cytotoxicity in p53ts cells at permissive temperature; H1299-p53A138V at 32C, ATP luminescence viability, 24 h; Potency, µM (titrated, usually from 46.1 µM), without a hit: at the top dose activity change, negative = cytotoxicity, usual class: cytotoxic; 130,000 tested, 0.93% active;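 note: 0% = DMSO and -100% = full killing by reference compound; nearly all actives have a fitted effect of over 55% in size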
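ATP-content luminescence (ATPlite) read-out after 24 h compound exposure at 32C in H1299-p53A138V cells (600/well). Tested up to 46 uM. Normalized to DMSO (0%) and 100 uM tamoxifen (100% killing); Hill-fit AC50.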
ERK AVP inh: vasopressin-driven ERK pathway inhibition; AID 995; HEK293-V1b, vasopressin-stimulated pERK AlphaScreen; Potency, µM (highest dose often 57.5 µM), for the others: at the highest dose activity, negative = inhibition, actives largely listed as inhibitors; 72,000 tested, 0.99% active; note: % is set by controls: 0 for no effect and ±100 for the full control effect; nearly all actives have a fitted effect of over 55% in size
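HEK293 cells stably expressing V1b receptor, preincubated 30 min at 37 °C with compound, then stimulated 5 min with 25 nM vasopressin. Phospho-ERK by AlphaScreen SureFire after 5 h RT; normalized to DMSO and vasopressin; AC50 by Hill fit.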
p53ts 39C kill: kills p53ts cells at the nonpermissive temperature. H1299-p53A138V viability at 39C, ATP luminescence, 24 h. Potency, µM (doses to about 46.1 µM), for the others: at the highest dose activity change, negative = cell killing, actives largely listed as cytotoxic. 130,000 tested, 1.5% active; note: % is set by controls: 0 for no effect and ±100 for the full control effect; nearly all actives have a fitted effect of over 55% in size
IkB signaling: inhibitors of IkB signaling in ABC-DLBCL cells; 110,000 tested, 0.04% active; ABC-DLBCL IkBa-CBG/CBR dual luciferase ratio, 4 h; response scale: scaled: untreated 0%, proteasome inhibitor 100%; Potency, µM (top dose mostly 57.1 µM), for the others: top-dose IkBa stabilization activation; AID 445; active = well fitted curve in the direction sought with a large enough effect in the signal ratio, not every such curve was filed as active; inconclusive = small, poorly fitted or top-dose-only effect, or a change in a side signal; the % refers to the signal ratio;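 note: the direction sought is a rising ratio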
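In this assay, an IκBα–CBG68 fusion accumulates when IKK-driven degradation is blocked; native CBR normalizes for cell number. OCI-Ly3 cells were treated 4 h with compound and doxycycline, then green and red light read after Chroma-Glo addition.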
An asterisk follows results filed as active; u = inconclusive; x = no result given; [ ] = dose if it differs, or a comment. Rows were chosen to be rich in hits. Some 2.3% of all compounds tested hit in one or more screens of this group. Unless noted, calls come from the whole dose curve; as a rule, active = well fitted curve in the direction sought with a large enough effect; inconclusive = small, poorly fitted or top-dose-only effect, or another doubt; inactive = no such curve, though single readings can be large; an effect the other way counts as inactive or inconclusive. Potency is the fitted concentration of half-maximal effect.

SMILES	Peg3 imprint	p53ts 32C tox	ERK AVP inh	p53ts 39C kill	IkB signaling
CCOC(=O)c1ccc(NC(=O)C(CC)Sc2nncn3c2cc2oc(C)cc23)cc1 (stereo not drawn)	-10.6%[10.9 µM]	9.4%	x	-0.5%	u
Nc1ccc(S(=O)(=O)NCc2nccs2)cc1	0.0%[10.9 µM]	3.1%[9.22 µM]	8.2%[11.5 µM]	5.7%[9.22 µM]	1.9%[11.4 µM]
COc1ccc(NC(=O)c2c(C)oc3ccc(O)c(CN4CCCC(C)C4)c23)cc1Cl (stereo not drawn)	-2.3%[10.9 µM]	u	x	31.6µM*	u
CC1CCn2c(nc3cc(C(=O)NCCc4ccccc4)ccc32)C1 (stereo not drawn)	-13.2%[10.9 µM]	15.8µM*	x	u	-2.4%
CCN(CC)c1ccc(NC(=O)c2cccc(C)c2OC)c(C)c1	-25.4%	-23.2%	25.1µM*	-27.5%	-2.8%
CC(C)S	3.1%	-4.4%[1.84 µM]	3.2%	7.2%	-0.7%
Cc1ccc(-n2c(SCc3ccccc3C)nc3[nH]ncc3c2=O)cc1C	-12.3%[10.9 µM]	14.9%	x	25.1µM*	u
COCCn1nnnc1C(c1ccccc1)N1CCN(Cc2ccc3c(c2)OCO3)CC1 (stereo not drawn)	0.6%	5.2%	39.8µM*	7.5%	-0.1%
COc1ccc(C(=O)Nc2ccc3oc(-c4cc(Cl)ccc4Cl)nc3c2)cc1Br	-7.5%[10.9 µM]	u	x	10µM*	u
COc1ccc(-c2cc(C(=O)N/N=C\c3cc(OC)c(OC)c(OC)c3)[nH]n2)cc1	x	-24.3%	x	-23.2%	x
O=C(O)c1nnsc1-c1ccc(-c2snnc2C(=O)O)cc1	-21.2%[10.9 µM]	-3.6%[9.22 µM]	18.1%[11.5 µM]	-4.1%[9.22 µM]	3.6%[11.4 µM]
Cc1cc(C)cc(NC(=O)COCc2cc(-c3ccc4c(c3)OCO4)on2)c1	x	-10.0%	x	x	x
O=C(NC1CCCC1)c1ccc(CSc2nc3cccnc3n2Cc2cccc(F)c2)cc1	x	-2.2%	x	x	x
Cc1ccc(Cn2c(N3CCCCCC3)nc3c2c(=O)[nH]c(=O)n3C)cc1	-4.9%	10.2%	15.8µM*	-6.1%	1.5%
CCOC(=O)c1sc(NC(=O)c2ccc(Cl)s2)cc1C	-26.5%	u	x	-23.3%	1.6%
Cc1ccc(Cn2c(SCC(=O)NCc3ccccc3Cl)nc3ccsc3c2=O)cc1	16.3%[10.9 µM]	6.8%	x	10µM*	0.3%
O=C(NC1CC1)c1cccc(Nc2ccc(-c3ccc4c(c3)OCCO4)nn2)c1	x	20µM*	9.9%	10µM*	u
CC(O)/C=C/c1ccc2ccccc2n1 (stereo not drawn)	-52.6%	25.1µM*	-20.1%	u	3.1%
O=C(NCc1cccs1)c1ccc(CSc2nc3cccnc3n2Cc2ccccc2)cc1	x	-10.8%	x	x	x
Cc1nnc(N2CCC(C(=O)NC(C)C)CC2)c2nn(-c3ccccc3)c(C)c12	-10.0%[10.9 µM]	3.7%	x	-6.6%	-0.3%
CCOc1ccccc1NC(=O)CSc1nnc2[nH]c(=O)cc(-c3ccccc3)n12	u	3.6%	x	u	15.5%
CC(C)(C)OC(=O)N1CCC(c2c(C(=O)NCCN3CCC(Cc4ccccc4)CC3)cnn2-c2ccc(F)cc2)CC1	-10.0%[10.9 µM]	u	x	25.1µM*	u
Cc1ccc(CSc2nc3cccnc3n2Cc2ccc(C(=O)NCCc3cccs3)cc2)cc1	x	5.01µM*	x	x	x
Oc1ccccc1-c1nc(/C=C/c2ccccc2Cl)no1	-55.2%[10.9 µM]	7.94µM*	x	7.94µM*	u
O=C1c2sc3nc4ccccc4n3c2C(=O)N1c1ccccc1Cl	-12.1%	-2.0%	u	-12.2%	u
SMILES	Peg3 imprint	p53ts 32C tox	ERK AVP inh	p53ts 39C kill	IkB signaling
Clc1ccc(OCc2nnc(SCc3nc4ccccc4[nH]3)n2Cc2ccco2)cc1	-18.4%	27.8%	20µM*	31.9%	u
N#C/C(=C1\CCCN1)c1ccc2ccccc2n1	1.3%	-0.6%	15.8µM*	-3.7%	0.2%
O=C(Nc1cccc(-c2cn3ccsc3n2)c1)c1ccccc1	1.8%	u	u	15.8µM*	u
C=C(CO)C1Cc2c(ccc3c2OC2COc4cc(OC)c(OC)cc4C2C3=O)O1 (stereo not drawn)	-15.2%	-10.6%	u	-13.8%	x
CN(C)c1ccc(/C=C/c2noc(-c3ccccc3O)n2)cc1	-79.9%[10.9 µM]	-20.8%	x	-2.6%	u
NC1=N[C@H](c2ccc(Cl)cc2)N(c2ccc(S(N)(=O)=O)cc2)C(N)=N1	-8.8%[10.9 µM]	3.1%[9.22 µM]	-10.3%[11.5 µM]	3.9%[9.22 µM]	0.3%[11.4 µM]
C=C(C)Cn1c(SCC#N)nc2ccccc2c1=O	1µM*	-5.3%	-6.9%	-7.8%	-2.0%
O=C(O)c1ccccc1C(=O)Nc1cc2c(cc1Br)-c1ccccc1C2=O	-10.6%[10.9 µM]	7.9%[9.22 µM]	8.2%[11.5 µM]	7.0%[9.22 µM]	1.5%[11.4 µM]
Cc1nn(-c2ccccc2)c(-n2cccc2)c1C(=O)NCCc1ccc(Cl)cc1	-12.5%[10.9 µM]	77.6%	x	u	u
FC(F)(F)c1cccc(Nc2c3c(nc4ccc(Cl)cc24)CCC3)c1	10.5%[10.9 µM]	11.2µM*	x	12.6µM*	u
Cc1ccc(-c2cc(-c3ccccc3)no2)c(O)c1	x	x	x	5.01µM*	x
Cc1ccc(O)c(N=Nc2ccccc2)n1	-92.1%	20µM*	u	12.6µM*	1.0%
Oc1c(Cl)cc(Cl)c2cccnc12	-31.1%	u	-7.5%	3.16µM*	x
CCN(CC)CCCNC(=O)c1ccc2c(c1)N(Cc1c(F)cccc1Cl)C(=O)c1ccccc1S2	-7.7%[10.9 µM]	-7.7%	x	12.6µM*	u
CC(=O)C1(C)CC2=C(CCCC2(C)C)CC1C (stereo not drawn)	-5.0%	-0.8%[1.84 µM]	-23.0%	16.6%	0.7%
O=C(NCCCN1CCOCC1)c1ccc(-n2c(=O)c(=O)[nH]c3ccccc32)cc1	x	8.4%	x	1.3%	x

High-throughput results from PubChem.
